Data as given in ChEMBL document CHEMBL3988442, “University of Dundee, Small-Polar-MMV Screening Library” (2021).
The campaign covered roughly 48,000 compounds. About 13,000 (27%) showed an effect of 50% or more. Some of the results follow.

tested on: Wolbachia pipientis; assay: Anti-Wolbachia Cell-Based Screen; assay type: functional; design: scale not given: in the data most compounds retested in dose-response had high values; settings: 5 µM

SMILES	Percent Effect
Cc1ccccc1CN(CCN(C)C)Cc1ncc[nH]1	-7.334%
O=C(CCCNC(=O)Nc1ccc(F)cc1F)Nc1cn[nH]c1	-17.8%
Cc1cc(C)c2cc(CNCC3CCCO3)c3nn(C)c(=O)n3c2c1 (stereo not drawn)	-6.505%
COc1ccc(-c2cc(C3CCCNC3)ccn2)cc1.Cl (stereo not drawn)	198.3%
COC(=O)CNc1ccc(-c2nc(Cc3ccc(OC)cc3)no2)cn1	-28.16%
CCOC(=O)CN1CCC(NC(=O)OC(C)(C)C)CC1	-0.4465%
CN(C)CCN1CCOCC2(CCN(Cc3ccc[nH]3)CC2)C1.O=C(O)C(F)(F)F.O=C(O)C(F)(F)F.O=C(O)C(F)(F)F	-10.04%
CN(Cc1cccnc1)[C@@H]1CN(C(=O)c2ccoc2)[C@@H]2CCCO[C@H]12.O=C(O)C(F)(F)F.O=C(O)C(F)(F)F	116.4%
COc1ccc(-c2nc(CN3CC(n4nc(C)cc4C)C3)no2)cc1	-0.6245%
CC(C)(C)c1ncc(C(=O)NCCNC(=O)c2cccs2)s1	110.8%
COc1ccc(CN(C)C2CCN(S(C)(=O)=O)CC2)c2cccnc12	1.454%
Cc1[nH]c(=O)[nH]c(=O)c1CN1CCCC(CCc2ccccc2F)C1 (stereo not drawn)	3.318%
CCOC(=O)CC1(Nc2nc(C)nc3c2cnn3C)CCCCC1	107.9%
COc1ccc(C(C)NC(=O)NCCNc2ccccn2)c(OC)c1 (stereo not drawn)	23.68%
CN(C(=O)Cc1coc(-c2cccs2)n1)C1(C#N)CCC1	3.793%
O=C(NCCc1cccnc1)N1CCCC1c1ccsc1 (stereo not drawn)	4.878%
CCNC(=O)Cn1ncc(N(C)CCc2ccccc2)cc1=O	6.09%
CCN(Cc1nc2c(cnn2C)c(=O)[nH]1)Cc1ccccc1C	-3.933%
O=C(O)C(F)(F)F.O=C(O)C(F)(F)F.O=C(c1ccncc1)N1CCCC2(CCN(c3cccnc3)C2=O)C1 (stereo not drawn)	-3.414%
O=S(=O)(c1ccc(Cl)cc1)N1CCOC[C@H](Oc2cnccn2)C1	-1.113%
CN(Cc1ccon1)c1nc(-c2ccccn2)nc2c1CCNCC2	-7.259%
NC(=O)c1cccc(OCC(=O)N2CCCC(n3cccn3)C2)c1 (stereo not drawn)	-3.677%
CC(C(=O)NCC(C)(C)c1ccc2c(c1)OCCO2)n1cncn1 (stereo not drawn)	97.81%

SMILES	Percent Effect
CC(=O)c1cc(C(=O)N2CCC(CC(C)C)C2)c(=O)[nH]c1C (stereo not drawn)	6.103%
O=c1[nH]c(NC2CCCC2)nc2nccc(-c3ccco3)c12	15.07%
CN(Cc1cnn(C)c1)C(=O)C1COCC(=O)N1Cc1ccccc1 (stereo not drawn)	16.93%
COc1ccc(Cl)cc1NC(=O)CNc1ccn(CC(N)=O)n1	12.03%
CCOc1no[n+]([O-])c1-c1ccccc1	142.4%
COc1ccc(C)c2c1N(C(=O)c1ccc3nnc(C)n3c1)CCC2	-2.27%
C[C@@H]1CN(C(=O)C2(Cn3cccn3)CC2)C[C@@]1(O)C1CCC1	109.7%
CN(CCO)Cc1nnc(C2CCN(C3CCCCC3)CC2)n1C	6.504%
COCC1CN(CC2CC2)Cc2nn(C)cc21.O=C(O)C(F)(F)F (stereo not drawn)	-11.2%
Cc1cc2cc(C(=O)N3C[C@H](O)[C@]4(CCCO4)C3)ccc2o1	113.6%
CCc1nccn1C1CCCN(C(=O)c2ccc3[nH]c(=O)[nH]c3c2)C1 (stereo not drawn)	0.4559%
CN1CCC(NC(=O)c2cc(Cl)cc(Br)c2O)C1=O (stereo not drawn)	99.64%
Cc1ccc(NC2CCN(C(=O)COc3cccc(F)c3)CC2)nn1	99.48%
CC(C)(CNC(=O)CSc1nnnn1C1CC1)c1ccccc1F	14.51%
CCOCCOc1ccccc1C(=O)N1C[C@H](C2CC2)[C@@H](N)C1	-0.9919%
Cn1cccc1C(=O)N1C[C@H]2CN(CC3CC3)C(=O)[C@H]2C1	-15.38%
CN(C)C(C(=O)N1CC(c2ccccn2)C1)c1cccc(F)c1 (stereo not drawn)	0.3934%
CC(C)(C)c1nccc(N2CCC(OCCN3CCCCC3)C2)n1 (stereo not drawn)	4.599%
COc1ccc(F)c(F)c1CN1CCN(CC(C)C)C(=O)C1C (stereo not drawn)	1.65%
COc1ccc(C(=O)N2CC[C@@H](N3CCC(O)CC3)[C@H](O)C2)cc1C	-6.669%
CC(C)Cn1c2c(ccc1=O)CC(NC(=O)c1ccsc1)CC2 (stereo not drawn)	-16.59%
Cn1ccnc1CNC[C@H]1Cn2cc(-c3ccccc3)nc2CO1	-17.11%
CC(=O)N1CCC[C@H]1C(=O)NCCOc1cccc(Cl)c1	1.208%

SMILES	Percent Effect
CC1(C)CN=C(N2CCN(CCCN3CCOCC3)CC2)S1	99.8%
CCc1nc(C2CCCN2C(=O)c2ccc3c(c2)nc(C)n3C)no1 (stereo not drawn)	0.7608%
Cc1cccc(CN2C[C@@H]3OCCN(S(=O)(=O)N(C)C)[C@@H]3C2)c1.O=C(O)C(F)(F)F	1.609%
CN(Cc1ccc2c(c1)OCO2)C(=O)c1ccc(=O)n(C)c1	-0.4136%
CC(C)(C)C(=O)N1CCC(c2nc(O)cc(-c3ccncc3)n2)CC1	112.4%
O=C(NC1CCN(CC2CC2)C1)c1ccc(N2CCC(O)CC2)cc1 (stereo not drawn)	-2.601%
CN(Cc1n[nH]c(=O)n1Cc1ccco1)S(C)(=O)=O	13.53%
O=C1NCCN(CC2CC2)C12CCN(Cc1ccco1)CC2	-5.362%
Cn1cccc1C(=O)NC1CCN(c2ccc(OC(F)(F)F)cc2)CC1	-13.65%
Cc1ccc(NC(=O)N2CCOC(C(N)=O)C2)cc1C(F)(F)F (stereo not drawn)	103.5%
Cc1cc(C)n(C2CCCN(C(=O)c3cc(C(N)=O)cs3)C2)n1 (stereo not drawn)	143.1%
CCOCCCNCc1cc2c(C)cc(C)cc2n2c(=O)n(C)nc12	119.1%
Cc1nc(CCN(C)C(=O)CN2CCCCCC2)no1	5.465%
CC(=O)N1CCC(Oc2ccc(Cl)cn2)CC1	-4.055%
COCCCN(CCOC)C(=O)Nc1ccc(Br)cc1	130.2%
CC1c2ncc(CN3CCN(C)CC3)n2CCN1CC1CC1.O=C(O)C(F)(F)F.O=C(O)C(F)(F)F.O=C(O)C(F)(F)F (stereo not drawn)	-5.269%
COc1cccc(C(=O)NCc2ccccc2S(=O)(=O)N(C)CCO)c1	1.796%
O=C(C1CC(=O)N(c2ccccc2Br)C1)N1CCCCCC1 (stereo not drawn)	6.985%
Cc1nn(C)c2nc(NC(C)c3nnn[nH]3)sc12 (stereo not drawn)	114.7%
Cc1cnc(C)c(N2CCC(Cc3ccccc3Cl)(C(=O)O)CC2)n1	2.277%
CCN(CC)c1nc(C)cc(C(=O)Nc2cnn(CC)c2)n1	114.1%
COc1ccc(F)c(NCC(C)(C)S(C)(=O)=O)c1	34.79%
